Here are results for three compounds from PubChem BioAssay (EPA / NIEHS).

A short description of test [1]: ATG_CMV_CIS: Attagene CIS-FACTORIAL HepG2 Assay for human CMV (Internal Marker) (AID 2282928).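 Further: endpoint acts as a background internal control marker rather than a target.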 The following applies: HepG2 CMV promoter reporter, transcription factor profiling; actives raise or lower the signal. In a few lines: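 Reporter transcripts from transfected HepG2 cells are isolated after 24 h of chemical dosing, reverse-transcribed and amplified. Fragments labeled with 6-FAM are cut with HpaI and quantified by capillary electrophoresis; DMSO defines baseline.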

Test [2] in a line: ATG_ISRE_CIS: Attagene CIS-FACTORIAL HepG2 Assay for human Interferon Regulatory Factor 1 (IRF1) binding to an Interferon-Stimulated Response Element (ISRE) (AID 2282948). The following applies: HepG2 ISRE cis-reporter (Attagene), mRNA transcription readout; actives raise or lower the signal. In a few lines:
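Uses HepG2 liver cells transfected with cis-regulated reporters and measures mRNA 24 h post-dosing through RT-PCR, primer-extension labelling and capillary electrophoresis, with DMSO as negative control.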

The nature of test [3]: ATG_M_32_CIS: Attagene CIS-FACTORIAL HepG2 Assay for M32 Transcription Factor (Internal Marker) (AID 2282949).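 Further: background control marker of the multiplexed CIS panel rather than a real target.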 The following applies: HepG2 Attagene cis-factorial M32 reporter, mRNA; actives raise or lower the signal. A digest of the protocol: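 Transient MRTU transfection of HepG2; 24 h compound treatment; TriZol RNA, oligo(dT) RT, reporter PCR, 6-FAM primer extension, HpaI cut, CE. Gain/loss of signal vs DMSO.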

Test [4] deals with Hepatocyte nuclear factor 6 (Homo sapiens) (UniProt Q9UBC0). As to the kind of experiment: ATG_HNF6_CIS: Attagene CIS-FACTORIAL HepG2 Assay for human Hepatocyte Nuclear Factor 6 (HNF6) (AID 2282952). Conditions: HepG2 Attagene cis-factorial HNF6 reporter transcription; actives raise or lower the signal. In a few lines: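 Activity values derive from bidirectional fitting against DMSO of reporter mRNA levels, measured by capillary electrophoresis of labelled RT-PCR products from HepG2 cells exposed 24 h.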
Hepatocyte nuclear factor 6 (Homo sapiens), sequence (Q9UBC0 whole entry, looked up): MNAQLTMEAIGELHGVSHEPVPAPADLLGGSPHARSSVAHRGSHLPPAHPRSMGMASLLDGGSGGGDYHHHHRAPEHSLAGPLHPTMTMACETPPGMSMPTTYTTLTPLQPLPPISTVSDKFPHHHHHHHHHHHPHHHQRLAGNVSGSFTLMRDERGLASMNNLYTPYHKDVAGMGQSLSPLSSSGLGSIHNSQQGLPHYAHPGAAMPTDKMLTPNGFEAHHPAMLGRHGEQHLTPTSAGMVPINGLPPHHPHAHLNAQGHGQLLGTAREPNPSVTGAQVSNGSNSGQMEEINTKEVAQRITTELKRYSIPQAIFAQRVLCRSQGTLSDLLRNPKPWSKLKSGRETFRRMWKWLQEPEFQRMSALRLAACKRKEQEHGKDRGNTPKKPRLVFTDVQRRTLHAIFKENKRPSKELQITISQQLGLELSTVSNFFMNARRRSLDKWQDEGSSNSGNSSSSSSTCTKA

Test [5] addresses Heat shock factor protein 1 (Homo sapiens) (UniProt Q00613). The test is described as follows: ATG_HSE_CIS: Attagene CIS-FACTORIAL HepG2 Assay for human Heat Shock Transcription Factor 1 (HSE) (AID 2282953). The following applies: HepG2 HSE cis-reporter, Attagene RNA transcription; actives raise or lower the signal. In a few lines: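 HepG2 cells transiently transfected with multiple reporter transcription units under cis-regulatory promoter control, measuring endogenous transcription factor activity. After 24 h chemical exposure, reporter mRNA quantified by RT-PCR, fluorescent labelling, HpaI digestion and capillary electrophoresis; bidirectional fit versus DMSO.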

The nature of test [6]: ATG_RORE_CIS: Attagene CIS-FACTORIAL HepG2 Assay for human RAR-related Orphan Receptor Element (RORE) (AID 2282959). The following applies: HepG2 Attagene cis-factorial RORE reporter, mRNA; actives raise or lower the signal. A digest of the protocol:
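Transfect HepG2 with MRTUs; treat 24 h; extract RNA; RT with oligo(dT); PCR with reporter-specific primers; 6-FAM primer extension; HpaI digest 2 h at 37 C; capillary electrophoresis. Fit vs DMSO, bidirectional.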

Test [7] deals with Signal transducer and activator of transcription 3 (Homo sapiens) (UniProt P40763). The test is described as follows: ATG_STAT3_CIS: Attagene CIS-FACTORIAL HepG2 Assay for human Signal Transducer and Activator of Transcription 3 (STAT3) (AID 2282963). Conditions: HepG2, Attagene cis-factorial STAT3 reporter transcription; actives raise or lower the signal. In a few lines: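 Cis-factorial format: endogenous transcription factors in HepG2 drive transfected reporter units. After 24 h treatment, reporter RNA was reverse-transcribed, amplified, FAM-labelled and HpaI-digested before CE analysis; activity scored in both directions against DMSO.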
Signal transducer and activator of transcription 3 (Homo sapiens), sequence (P40763 whole entry, looked up): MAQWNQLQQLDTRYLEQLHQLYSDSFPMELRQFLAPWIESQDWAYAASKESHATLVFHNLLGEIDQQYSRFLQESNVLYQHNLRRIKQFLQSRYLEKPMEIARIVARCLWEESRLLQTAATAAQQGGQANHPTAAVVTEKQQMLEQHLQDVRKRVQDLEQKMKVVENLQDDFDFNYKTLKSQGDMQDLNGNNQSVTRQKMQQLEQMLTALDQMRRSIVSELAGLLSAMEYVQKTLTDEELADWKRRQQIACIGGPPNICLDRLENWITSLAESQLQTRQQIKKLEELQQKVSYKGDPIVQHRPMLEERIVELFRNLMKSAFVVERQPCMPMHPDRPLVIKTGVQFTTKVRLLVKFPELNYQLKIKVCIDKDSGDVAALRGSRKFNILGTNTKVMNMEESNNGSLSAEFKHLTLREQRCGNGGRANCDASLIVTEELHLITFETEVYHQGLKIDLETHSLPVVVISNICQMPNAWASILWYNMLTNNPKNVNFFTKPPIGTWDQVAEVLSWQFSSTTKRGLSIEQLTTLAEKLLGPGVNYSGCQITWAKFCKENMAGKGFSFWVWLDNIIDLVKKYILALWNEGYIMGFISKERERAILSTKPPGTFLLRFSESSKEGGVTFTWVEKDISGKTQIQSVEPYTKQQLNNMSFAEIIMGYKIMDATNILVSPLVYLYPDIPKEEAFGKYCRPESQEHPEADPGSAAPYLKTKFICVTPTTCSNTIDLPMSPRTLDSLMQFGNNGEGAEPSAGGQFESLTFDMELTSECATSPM

The nature of test [8]: ATG_TA_CIS: Attagene CIS-FACTORIAL HepG2 Assay for human TA Basal Promoter (AID 2282964). The following applies: HepG2 Attagene CIS-factorial TA basal promoter reporter; actives raise or lower the signal. In a few lines:
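HepG2 cells transiently transfected with multiplexed cis-promoter reporter units, dosed 24 h. Reporter mRNA measured by RT-PCR, 6-FAM labelling, HpaI digestion and capillary electrophoresis; bidirectional fit versus DMSO baseline, serving as background control.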

Test [9] in a line: ATG_TCF_b_cat_CIS: Attagene CIS-FACTORIAL HepG2 Assay for human T-Cell-Factor with beta-catenin (TCF/b-cat) (AID 2282965). Conditions: HepG2 TCF/beta-catenin cis-reporter transcription, actives raise or lower the signal. In a few lines: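 Measured: reporter mRNA in HepG2 transiently transfected with cis-promoter reporter units, 24 h after chemical addition. Fitting was bidirectional, DMSO as negative control.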

Test [10] is described as follows: ATG_TAL_CIS: Attagene CIS-FACTORIAL HepG2 Assay for human TAL Basal Promoter (AID 2282966).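 Further: background control endpoint measuring basal TAL promoter reporter mRNA not a specific factor.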 Conditions: HepG2 Attagene cis-factorial TAL promoter reporter; actives raise or lower the signal. In a few lines: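 Transiently transfected HepG2 (cis-regulated reporter units), 24 h treatment, mRNA read by fluorescent CE after RT-PCR; bidirectional fit, DMSO baseline.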

Test [11] is described as follows: ATG_TGFb_CIS: Attagene CIS-FACTORIAL HepG2 Assay for human Transforming Growth Factor (TGF) (AID 2282967). Conditions: HepG2 Attagene CIS TGFb reporter, mRNA transcription; actives raise or lower the signal. In a few lines:
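HepG2 cells transiently transfected with cis-promoter-driven multiplexed reporter units; 24 h compound exposure. Reporter mRNA measured by RT-PCR, 6-FAM labeling, HpaI digestion and capillary electrophoresis; bidirectional fit versus DMSO baseline.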

Test [12] is described as follows: ATG_VDRE_CIS: Attagene CIS-FACTORIAL HepG2 Assay for human Vitamin D Receptor Element (VDRE) (AID 2282968). Conditions: HepG2 VDRE cis-reporter transcription, actives raise or lower the signal. In a few lines: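 Measures endogenous factor activity through cis-element-driven reporter transcripts in transiently transfected HepG2. Cells are treated 24 h; reporter mRNA is quantified by RT-PCR and capillary electrophoresis; fitting is bidirectional.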

Test [13] addresses X-box-binding protein 1 (Homo sapiens) (UniProt P17861). The test is described as follows: ATG_Xbp1_CIS: Attagene CIS-FACTORIAL HepG2 Assay for human X-box Binding Protein 1 (XBP1) (AID 2282972). The following applies: HepG2 XBP1 cis-element reporter, Attagene multiplex; actives raise or lower the signal. In a few lines: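 Changes in reporter transcript abundance, read by RT-PCR and capillary electrophoresis, reflect endogenous transcription factor activity. Transfected HepG2 cells received compound for 24 hours; DMSO defined baseline for bidirectional analysis.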

Test [14] deals with Transcriptional activator Myb (Homo sapiens) (UniProt P10242). The test is described as follows: ATG_Myb_CIS: Attagene CIS-FACTORIAL HepG2 Assay for human Myeloblastosis (Myb) Proto-Oncogene Transcription Factor (AID 2282986). Conditions: HepG2 Attagene CIS-FACTORIAL Myb reporter transcription; actives raise or lower the signal. In a few lines: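 Using HepG2 liver cells bearing transiently transfected cis-promoter reporter constructs, the assay measures induction or loss of reporter mRNA after 24 hours of dosing. Detection used fluorescently labeled RT-PCR products separated by capillary electrophoresis.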
Transcriptional activator Myb (Homo sapiens), sequence (P10242 whole entry, looked up): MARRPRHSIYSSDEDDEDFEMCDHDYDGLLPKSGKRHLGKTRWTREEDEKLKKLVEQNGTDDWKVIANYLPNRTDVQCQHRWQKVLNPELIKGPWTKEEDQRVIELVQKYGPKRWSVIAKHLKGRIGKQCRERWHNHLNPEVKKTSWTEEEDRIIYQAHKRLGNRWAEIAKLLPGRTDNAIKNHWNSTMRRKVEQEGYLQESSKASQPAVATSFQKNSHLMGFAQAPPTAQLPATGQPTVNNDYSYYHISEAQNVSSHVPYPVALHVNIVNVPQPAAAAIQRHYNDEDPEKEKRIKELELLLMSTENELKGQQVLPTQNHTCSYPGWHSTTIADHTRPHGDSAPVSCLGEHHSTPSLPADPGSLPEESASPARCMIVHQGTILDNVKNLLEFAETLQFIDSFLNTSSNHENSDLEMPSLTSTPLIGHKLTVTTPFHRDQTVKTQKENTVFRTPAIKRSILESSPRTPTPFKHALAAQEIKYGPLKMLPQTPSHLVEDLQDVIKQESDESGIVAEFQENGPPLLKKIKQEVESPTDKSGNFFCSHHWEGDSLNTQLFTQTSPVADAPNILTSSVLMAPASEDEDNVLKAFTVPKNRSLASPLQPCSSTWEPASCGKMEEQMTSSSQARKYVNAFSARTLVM

The target of test [15] is Nuclear respiratory factor 1 (Homo sapiens) (UniProt Q16656). The test is described as follows: ATG_NRF1_CIS: Attagene CIS-FACTORIAL HepG2 Assay for human Nuclear Respiratory Factor 1 (NRF1) Orphan Gene (AID 2282987). The following applies: HepG2 NRF1 cis-element reporter, Attagene multiplex; actives raise or lower the signal. In a few lines:
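Reporter mRNA induction or loss in HepG2 cells after 24 h dosing; cis-regulated reporter constructs report endogenous transcription-factor activity. Quantified by RT-PCR/capillary electrophoresis fluorescence, DMSO-referenced.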

Test [16] has as its target Myc proto-oncogene protein (Homo sapiens) (UniProt P01106). The test is described as follows: ATG_Myc_CIS: Attagene CIS-FACTORIAL HepG2 Assay for human Myelocytomatosis (Myc) Proto-Oncogene Transcription Factor (AID 2282990). Conditions: HepG2, Attagene cis-reporter transcription factor activity; actives raise or lower the signal. A digest of the protocol: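 Cells of the HepG2 human liver line bear multiple cis-driven reporter transcription units. Reporter mRNA after 24 h exposure is reverse-transcribed, amplified, labelled and resolved by capillary electrophoresis, with gain- or loss-of-signal fitting relative to DMSO.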

A short description of test [17]: ATG_NF_kB_CIS: Attagene CIS-FACTORIAL HepG2 Assay for human Nuclear Factor Kappa B (NF-kB) (AID 2282991). Conditions: HepG2 Attagene cis-factorial NF-kB reporter mRNA; actives raise or lower the signal. A digest of the protocol:
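DMSO served as negative control and baseline for bidirectional curve fitting. Transiently transfected HepG2 cells were dosed for 24 h, then reporter transcripts were measured by RT-PCR with capillary electrophoresis detection.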

The nature of test [18]: ATG_NRF2_ARE_CIS: Attagene CIS-FACTORIAL HepG2 Assay for human Nuclear Factor Erythroid 2 Related Factor 2 (NFR2) response to Antioxidant Response Elements (ARE) (AID 2282992). The following applies: HepG2 Attagene ARE/NRF2 reporter, transcription factor activity; actives raise or lower the signal. In a few lines:
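Using transiently transfected HepG2 cells exposed for 24 h, reporter mRNA levels were determined by RT-PCR with fluorescent primer extension and capillary electrophoresis, analysed for gain or loss of signal against DMSO.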

Test [19] is described as follows: ATG_Oct_MLP_CIS: Attagene CIS-FACTORIAL HepG2 Assay for human Octamer-Binding Transcription Factor (Oct) (AID 2282993). Conditions: HepG2 Attagene cis-factorial Oct reporter, mRNA; actives raise or lower the signal. In a few lines: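 HepG2 cells transiently transfected with cis-promoter-driven multiplexed reporter transcription units, dosed for 24 h. Reporter mRNA quantified by RT-PCR, fluorescent labelling, HpaI digestion and capillary electrophoresis; bidirectional fits versus DMSO baseline.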

The target in test [20] is Cellular tumor antigen p53 (Homo sapiens) (UniProt P04637). The test is described as follows: ATG_p53_CIS: Attagene CIS-FACTORIAL HepG2 Assay for human p53 Transcription Factor (AID 2282994). Conditions: HepG2 p53 cis-element reporter, Attagene mRNA; actives raise or lower the signal. In a few lines:
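In HepG2 cells, reporter transcription units under cis-regulatory promoters were transiently introduced. Following 24 h treatment, RNA was processed to labelled, digested cDNA fragments read by capillary electrophoresis; fitting was bidirectional versus DMSO.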

Calls of active or inactive are those of the source. How the source made its calls: active means hit-call score of the fitted dose curve at least 0.9, where 1 is the maximum; inactive means score below 0.9.

Heat shock factor protein 1 (Homo sapiens), sequence (Q00613 whole entry, looked up): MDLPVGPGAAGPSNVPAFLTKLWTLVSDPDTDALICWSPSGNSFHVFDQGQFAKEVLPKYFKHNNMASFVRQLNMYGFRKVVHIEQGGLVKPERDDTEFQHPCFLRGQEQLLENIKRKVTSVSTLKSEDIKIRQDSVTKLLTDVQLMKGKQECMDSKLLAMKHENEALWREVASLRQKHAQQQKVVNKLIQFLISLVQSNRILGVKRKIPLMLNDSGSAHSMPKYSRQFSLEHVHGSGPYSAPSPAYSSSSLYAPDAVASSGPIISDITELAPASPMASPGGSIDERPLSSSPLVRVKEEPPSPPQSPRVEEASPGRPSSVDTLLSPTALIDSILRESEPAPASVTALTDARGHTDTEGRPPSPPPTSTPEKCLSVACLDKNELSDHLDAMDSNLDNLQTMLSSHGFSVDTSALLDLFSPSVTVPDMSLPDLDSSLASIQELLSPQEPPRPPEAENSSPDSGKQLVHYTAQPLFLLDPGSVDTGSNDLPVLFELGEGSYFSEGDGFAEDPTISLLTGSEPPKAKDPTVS
Cellular tumor antigen p53 (Homo sapiens), sequence (P04637 whole entry, looked up, the tested form may be a part): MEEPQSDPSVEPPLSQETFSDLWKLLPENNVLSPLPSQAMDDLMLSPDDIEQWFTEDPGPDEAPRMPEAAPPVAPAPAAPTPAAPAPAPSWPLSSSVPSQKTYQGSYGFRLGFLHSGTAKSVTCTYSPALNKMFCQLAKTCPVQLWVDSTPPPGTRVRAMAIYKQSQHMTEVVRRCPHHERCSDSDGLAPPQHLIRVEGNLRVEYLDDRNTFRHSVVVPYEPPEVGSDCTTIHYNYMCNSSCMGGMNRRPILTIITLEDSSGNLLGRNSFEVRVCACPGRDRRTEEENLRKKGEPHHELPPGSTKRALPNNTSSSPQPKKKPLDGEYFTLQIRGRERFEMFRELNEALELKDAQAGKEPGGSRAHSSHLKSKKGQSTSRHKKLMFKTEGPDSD
Nuclear respiratory factor 1 (Homo sapiens), sequence (Q16656 whole entry, looked up): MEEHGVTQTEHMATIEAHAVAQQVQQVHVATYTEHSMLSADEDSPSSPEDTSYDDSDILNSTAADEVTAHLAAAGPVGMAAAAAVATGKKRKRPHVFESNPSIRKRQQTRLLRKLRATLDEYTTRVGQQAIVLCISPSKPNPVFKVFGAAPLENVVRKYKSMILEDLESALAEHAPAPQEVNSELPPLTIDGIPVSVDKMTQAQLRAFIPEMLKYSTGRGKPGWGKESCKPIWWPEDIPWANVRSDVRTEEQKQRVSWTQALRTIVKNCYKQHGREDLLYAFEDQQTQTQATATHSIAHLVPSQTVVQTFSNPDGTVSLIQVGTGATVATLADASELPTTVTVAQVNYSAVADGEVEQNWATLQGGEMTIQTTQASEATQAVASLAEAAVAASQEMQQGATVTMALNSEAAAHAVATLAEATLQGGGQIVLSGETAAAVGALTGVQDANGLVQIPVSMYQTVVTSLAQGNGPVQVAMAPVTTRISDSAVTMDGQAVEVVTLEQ
X-box-binding protein 1 (Homo sapiens), sequence (P17861 whole entry, looked up): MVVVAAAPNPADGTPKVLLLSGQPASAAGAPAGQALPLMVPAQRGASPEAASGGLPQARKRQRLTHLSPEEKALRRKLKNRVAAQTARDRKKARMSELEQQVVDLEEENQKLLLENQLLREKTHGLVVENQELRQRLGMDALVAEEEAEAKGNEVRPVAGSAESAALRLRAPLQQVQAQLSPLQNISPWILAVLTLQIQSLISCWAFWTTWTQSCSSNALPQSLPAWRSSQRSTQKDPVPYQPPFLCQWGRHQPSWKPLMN
Myc proto-oncogene protein (Homo sapiens), sequence (P01106 whole entry, looked up): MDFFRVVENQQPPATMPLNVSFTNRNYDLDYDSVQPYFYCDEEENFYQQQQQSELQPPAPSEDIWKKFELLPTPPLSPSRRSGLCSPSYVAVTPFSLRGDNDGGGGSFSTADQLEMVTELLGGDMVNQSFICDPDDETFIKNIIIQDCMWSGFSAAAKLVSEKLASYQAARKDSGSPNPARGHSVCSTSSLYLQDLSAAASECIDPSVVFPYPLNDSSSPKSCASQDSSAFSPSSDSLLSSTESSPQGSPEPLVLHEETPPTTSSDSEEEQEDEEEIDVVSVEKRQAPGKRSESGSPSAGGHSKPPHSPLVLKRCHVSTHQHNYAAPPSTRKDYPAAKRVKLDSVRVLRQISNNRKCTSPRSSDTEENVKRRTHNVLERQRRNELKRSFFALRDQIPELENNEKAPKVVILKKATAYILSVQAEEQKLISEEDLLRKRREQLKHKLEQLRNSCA

As a reminder, the AC50 is the concentration at which the activity in the assay is half-maximal. Consider `O=C1C(Cl)=C(Cl)C(=O)C(Cl)=C1Cl`, for which the outcome in test [1], in test [2], in [3], in [4], in [6] and in test [7] was inactive. Moreover, the compound was called inactive in [8], in [9], in test [10], in [12], in test [13] and in test [14]. For the same compound, the result in [15], in test [16], in [19] and in [20] was inactive. The half-maximal activity concentration (AC50) in [5] is 89.5 µM (active); in [11], 26.6 µM (active); in test [17] it was 34.6 µM (active); in [18], 48.7 µM (active).
Regarding `ClC1=C(Cl)[C@]2(Cl)[C@@H]3[C@@H](Cl)[C@H](Cl)C[C@@H]3[C@@]1(Cl)C2(Cl)Cl`, the call in [1], in [3], in test [4], in test [5], in test [6] and in [7] was inactive. The compound was called inactive in test [8], in test [9], in test [10], in test [11], in test [12] and in test [13]. The outcome in test [14], in test [15], in [16], in [17], in test [18] and in test [19] was inactive. In addition, the compound was classed as inactive in test [20].
With `O=C(CCl)c1ccccc1`, the compound was classed as inactive in [1], in test [4], in test [5], in test [6], in test [8] and in test [9]. Moreover, the outcome in test [10], in test [11], in [12], in test [13], in [14] and in test [16] was inactive. Further, the call in test [17] and in [19] was inactive. For the same compound, the AC50 in [2] was 18.8 µM (active); in test [15] it was 54.4 µM (active); in test [18] it was 8.04 µM (active); in test [20], 58.6 µM (active).
